Data on eight compounds can be found in PubChem BioAssay (EPA / NIEHS).

The target of test [1] is Nuclear respiratory factor 1 (Homo sapiens) (UniProt Q16656). Description: ATG_NRF1_CIS: Attagene CIS-FACTORIAL HepG2 Assay for human Nuclear Respiratory Factor 1 (NRF1) Orphan Gene (AID 2282987). As to conditions: HepG2 NRF1 cis-element reporter, Attagene multiplex; actives raise or lower the signal. In a few lines:
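Endogenous NRF1-driven reporter transcription measured in transiently transfected human HepG2 liver cells. Readout: reporter mRNA by RT-PCR and capillary electrophoresis with fluorescence detection, 24 h post-dosing. Gain or loss of signal fitted relative to DMSO baseline.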

A short description of test [2]: ATG_NFI_CIS: Attagene CIS-FACTORIAL HepG2 Assay for human Nuclear Factor I (NFI) (AID 2282989). The settings on record: HepG2 cis-regulatory reporter, NFI response element transcription; actives raise or lower the signal. In a few lines:
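Multiplexed cis-reporter system in human HepG2 cells reports native TF activity as reporter mRNA induction 24 h post-dose. Fragments labelled with 6-FAM, HpaI-digested and resolved by capillary electrophoresis; activity fitted both directions versus DMSO.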

The target of test [3] is Myc proto-oncogene protein (Homo sapiens) (UniProt P01106). Description: ATG_Myc_CIS: Attagene CIS-FACTORIAL HepG2 Assay for human Myelocytomatosis (Myc) Proto-Oncogene Transcription Factor (AID 2282990). As to conditions: HepG2, Attagene cis-reporter transcription factor activity; actives raise or lower the signal. Summed up: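 Read-out: fluorescent reporter mRNA fragments resolved by capillary electrophoresis after RT-PCR. Human HepG2 liver cells carried transfected cis-element reporter units and were dosed for 24 h. Gain or loss of signal fitted relative to DMSO baseline.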
Myc proto-oncogene protein (Homo sapiens), sequence (P01106 whole entry, looked up, the tested form may be a part): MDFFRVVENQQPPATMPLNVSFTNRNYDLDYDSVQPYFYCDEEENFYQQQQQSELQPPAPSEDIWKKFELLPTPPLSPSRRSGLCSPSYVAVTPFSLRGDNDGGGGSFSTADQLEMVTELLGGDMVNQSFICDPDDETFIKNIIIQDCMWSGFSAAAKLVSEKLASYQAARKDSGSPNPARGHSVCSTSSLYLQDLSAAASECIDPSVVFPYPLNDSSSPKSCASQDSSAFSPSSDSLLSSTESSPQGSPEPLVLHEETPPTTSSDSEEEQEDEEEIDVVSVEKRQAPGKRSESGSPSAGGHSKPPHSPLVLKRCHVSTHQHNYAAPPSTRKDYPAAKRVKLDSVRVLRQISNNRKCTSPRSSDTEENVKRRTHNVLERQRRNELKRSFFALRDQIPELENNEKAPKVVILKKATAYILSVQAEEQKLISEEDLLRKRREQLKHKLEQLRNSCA

Test [4] can be described thus: ATG_NF_kB_CIS: Attagene CIS-FACTORIAL HepG2 Assay for human Nuclear Factor Kappa B (NF-kB) (AID 2282991). As to conditions: HepG2 Attagene cis-factorial NF-kB reporter mRNA; actives raise or lower the signal. Summed up:
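Read-out: reporter transcript levels quantified by RT-PCR plus capillary electrophoresis of 6-FAM-labelled, HpaI-cut fragments. Transfected HepG2 cells, 24 h compound exposure, endogenous NF-kB-driven cis element; gain or loss scored versus DMSO.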

Test [5] in a line: ATG_NRF2_ARE_CIS: Attagene CIS-FACTORIAL HepG2 Assay for human Nuclear Factor Erythroid 2 Related Factor 2 (NFR2) response to Antioxidant Response Elements (ARE) (AID 2282992). As to conditions: HepG2 Attagene ARE/NRF2 reporter, transcription factor activity; actives raise or lower the signal. In a few lines:
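Cis-factorial assay: transfected HepG2 reporter library, 24 h dosing, mRNA readout via RT-PCR/CE; DMSO-referenced bidirectional analysis.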

A short description of test [6]: ATG_Oct_MLP_CIS: Attagene CIS-FACTORIAL HepG2 Assay for human Octamer-Binding Transcription Factor (Oct) (AID 2282993). The settings on record: HepG2 Attagene cis-factorial Oct reporter, mRNA; actives raise or lower the signal. In a few lines: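 After 24 h compound exposure, transfected HepG2 cells were lysed for total RNA; reporter-specific cDNA was PCR-amplified, fluorescently labelled and sized by capillary electrophoresis. Bidirectional curve fitting used DMSO as baseline.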

Test [7] has as its target Cellular tumor antigen p53 (Homo sapiens) (UniProt P04637). Description: ATG_p53_CIS: Attagene CIS-FACTORIAL HepG2 Assay for human p53 Transcription Factor (AID 2282994). As to conditions: HepG2 p53 cis-element reporter, Attagene mRNA; actives raise or lower the signal. Summed up: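 Using HepG2 hepatoma cells carrying cis-acting multiplexed reporters, mRNA induction is detected after a 24 h exposure. Gain- and loss-of-signal responses are fitted relative to DMSO-treated cells.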

A short description of test [8]: BSK_3C_TissueFactor: BioMAP Diversity Plus: 3C Assay for Tissue Factor Biomarker Activity (AID 2282997). As to conditions: BioMAP 3C HUVEC, tissue factor biomarker readout; actives raise or lower the signal. In a few lines: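 ELISA read-out of Tissue Factor levels on human umbilical vein endothelium collected 24 h after chemical dosing. Gain or loss of signal was fitted relative to DMSO.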

Test [9] is described as follows: BSK_3C_uPAR: BioMAP Diversity Plus: 3C Assay for Urokinase-type plasminogen activator receptor (uPAR) Biomarker Activity (AID 2282998). As to conditions: BioMAP 3C HUVEC, uPAR biomarker ELISA; actives raise or lower the signal. In a few lines:
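Values derive from bidirectional curve fitting relative to DMSO, which served as baseline of activity. uPAR was measured by ELISA in human umbilical vein endothelial primary cultures 24 h after compound addition.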
(In general: In an ELISA, binding on a coated surface is turned into a signal by an enzyme label.)

The nature of test [10]: BSK_3C_VCAM1: BioMAP Diversity Plus: 3C Assay for Vascular cell adhesion molecule 1 (VCAM1) Biomarker Activity (AID 2282999). The settings on record: BioMAP 3C HUVEC, VCAM1 ELISA, cytokine-stimulated; actives raise or lower the signal. In a few lines:
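Human umbilical vein endothelial cells (3C system), biomarker read by ELISA 24 h after dosing; bidirectional fit against DMSO baseline. Cytotoxicity tracked by SRB total-protein staining in parallel cultures at biomarker time.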

A short description of test [11]: BSK_4H_Eotaxin3: BioMAP Diversity Plus: 4H Assay for Eotaxin 3 Biomarker Activity (AID 2283000).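 On outcome: CCL26 protein level quantified by ELISA in parallel with SRB cytotoxicity check.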 The settings on record: primary human endothelial cells (HUVEC); actives raise or lower the signal. In a few lines:
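Chemicals were added to human umbilical vein endothelium cultures, and Eotaxin-3 was quantified by ELISA at 24 h. Values were derived by bidirectional fitting with DMSO serving as negative control and activity baseline.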

Test [12] concerns the target human Peroxisome Proliferator-activated Receptor alpha (PPARa), PPARA (gene 5465) (UniProt Q07869). Description: ATG_PPARa_TRANS: Attagene TRANS-FACTORIAL HepG2 Assay for human Peroxisome Proliferator-activated Receptor alpha (PPARa) (AID 2283001; active means hit-call score of the fitted dose curve at least 0.9, where 1 is the maximum;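 on AC50: potency for gain of reporter signal over DMSO so agonist or activator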). In a few lines: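 Measures transcriptional activity of an exogenous chimeric PPARa-Gal4 protein in transiently transfected HepG2 cells after 24 h dosing. Reporter mRNA quantified via RT-PCR and capillary electrophoresis; DMSO served as negative control.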

Read-out in test [13]: Intercellular Adhesion Molecule 1 (ICAM1), ICAM1 (gene 3383)
Description: BSK_3C_ICAM1: BioMAP Diversity Plus: 3C Assay for Intercellular Adhesion Molecule 1 (ICAM1) Biomarker Activity (AID 2283003). As to conditions: primary human endothelial cells (HUVEC); actives raise or lower the signal. Summed up:
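Primary human umbilical vein endothelial cells in the BioMAP 3C system were exposed to chemicals for 24 h, then ICAM-1 was quantified by ELISA. Activity was fitted bidirectionally against the DMSO negative control baseline.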

For test [14], the target named is human Retinoic Acid Receptor beta (RARb), RARB (gene 5915) (UniProt P10826). Description: ATG_RARb_TRANS: Attagene TRANS-FACTORIAL HepG2 Assay for human Retinoic Acid Receptor beta (AID 2283004; active means hit-call score of the fitted dose curve at least 0.9, where 1 is the maximum). In a few lines:
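Transient transfection of HepG2 with multiple reporter units → chemical dosing, 24 h → total RNA isolation → RT with oligo(dT) → reporter-specific PCR, 6-FAM primer extension, HpaI digest → capillary electrophoresis. Positive direction vs DMSO control.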

The nature of test [15]: BSK_3C_Proliferation: Cell Proliferation Assessment in the BioMAP Diversity Plus: 3C Assay (AID 2283006).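 On AC50: potency may reflect either rise or fall in cell number versus DMSO.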 As to conditions: primary human endothelial cells (HUVEC). In a few lines: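 Human umbilical vein endothelial cells were grown sub-confluent and exposed to chemical for 48 h, then fixed with 10% TCA and stained with 0.1% sulforhodamine B; absorbance at 560 nm gave relative cell number, fitted bidirectionally against DMSO baseline.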

Test [16] deals with Peroxisome proliferator-activated receptor gamma (Homo sapiens) (UniProt P37231). Description: ATG_PPARg_TRANS: Attagene TRANS-FACTORIAL HepG2 Assay for human Peroxisome Proliferator-activated Receptor-gamma (PPARg) (AID 2283007; active means hit-call score of the fitted dose curve at least 0.9, where 1 is the maximum). Summed up: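 Read-out: reporter mRNA induction, detected by fluorescence after RT-PCR and capillary electrophoresis. Transiently transfected human HepG2 liver cells carrying a chimeric NR-Gal4 construct were dosed for 24 h; activity was fitted upward relative to DMSO.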
Peroxisome proliferator-activated receptor gamma (Homo sapiens), sequence (P37231 whole entry, looked up, the tested form may be a part): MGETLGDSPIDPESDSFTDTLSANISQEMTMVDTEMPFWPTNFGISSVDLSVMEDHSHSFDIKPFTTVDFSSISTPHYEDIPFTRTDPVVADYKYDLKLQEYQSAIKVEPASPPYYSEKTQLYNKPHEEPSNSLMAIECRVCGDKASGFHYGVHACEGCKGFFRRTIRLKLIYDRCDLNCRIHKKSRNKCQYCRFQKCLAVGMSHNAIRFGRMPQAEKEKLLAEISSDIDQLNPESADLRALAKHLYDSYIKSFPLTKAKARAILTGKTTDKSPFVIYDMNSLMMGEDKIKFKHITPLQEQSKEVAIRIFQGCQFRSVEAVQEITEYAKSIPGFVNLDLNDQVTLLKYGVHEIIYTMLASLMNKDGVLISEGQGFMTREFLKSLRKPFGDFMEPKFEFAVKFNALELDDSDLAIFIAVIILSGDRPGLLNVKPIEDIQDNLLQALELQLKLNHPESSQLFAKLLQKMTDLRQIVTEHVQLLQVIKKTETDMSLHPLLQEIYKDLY

Test [17] has as its target Nuclear receptor subfamily 1 group I member 2 (Homo sapiens) (UniProt O75469). Description: ATG_PXR_TRANS: Attagene TRANS-FACTORIAL HepG2 Assay for human Pregnane X Receptor (PXR) (AID 2283008; active means hit-call score of the fitted dose curve at least 0.9, where 1 is the maximum). In a few lines: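 Fluorescence intensity of FAM-labelled, HpaI-digested reporter amplicons, separated by capillary electrophoresis, quantifies induction. HepG2 cells with PXR-Gal4 trans-reporter system were exposed 24 h; DMSO defines baseline.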

For test [18], the target named is human Retinoic Acid Receptor gamma (RARg), RARG (gene 5916) (UniProt P13631). Description: ATG_RARg_TRANS: Attagene TRANS-FACTORIAL HepG2 Assay for human Retinoic Acid Receptor gamma (RARg) (AID 2283009; active means hit-call score of the fitted dose curve at least 0.9, where 1 is the maximum). Summed up: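 HepG2 cells transiently transfected with multiplexed reporter units expressing chimeric RARg-GAL4 and GAL4-UAS-driven reporters; 24 h compound exposure. Reporter mRNA quantified by RT-PCR with fluorescent labelling and capillary electrophoresis; gain-of-signal fitted relative to DMSO baseline.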
human Retinoic Acid Receptor gamma (RARg), RARG (gene 5916), sequence (P13631 whole entry, looked up, the tested form may be a part): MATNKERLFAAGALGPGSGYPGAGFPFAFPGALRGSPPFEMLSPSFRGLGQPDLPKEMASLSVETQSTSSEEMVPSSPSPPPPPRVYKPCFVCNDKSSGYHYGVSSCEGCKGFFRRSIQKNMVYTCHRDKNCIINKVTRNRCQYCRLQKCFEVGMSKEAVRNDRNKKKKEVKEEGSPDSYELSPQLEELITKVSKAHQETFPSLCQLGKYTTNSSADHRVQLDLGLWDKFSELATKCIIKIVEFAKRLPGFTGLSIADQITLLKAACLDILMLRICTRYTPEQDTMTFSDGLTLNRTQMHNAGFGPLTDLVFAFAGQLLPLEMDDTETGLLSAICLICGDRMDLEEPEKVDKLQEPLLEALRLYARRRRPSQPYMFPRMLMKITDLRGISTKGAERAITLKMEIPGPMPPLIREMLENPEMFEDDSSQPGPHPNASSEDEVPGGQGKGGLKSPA

In test [19] the target is human Peroxisome Proliferator-activated Receptor delta (PPARd), PPARD (gene 5467) (UniProt Q03181). Description: ATG_PPARd_TRANS: Attagene TRANS-FACTORIAL HepG2 Assay for human Peroxisome Proliferator-activated Receptor delta (PPARd) (AID 2283002; active means hit-call score of the fitted dose curve at least 0.9, where 1 is the maximum). In a few lines: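 Read-out: reporter mRNA induction, quantified by fluorescent RT-PCR products resolved by capillary electrophoresis. Human HepG2 liver cells carried transiently transfected Gal4-UAS reporter constructs with chimeric NR-Gal4 fusions. Cells were dosed for 24 h; DMSO served as baseline.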
human Peroxisome Proliferator-activated Receptor delta (PPARd), PPARD (gene 5467), sequence (Q03181 whole entry, looked up, the tested form may be a part): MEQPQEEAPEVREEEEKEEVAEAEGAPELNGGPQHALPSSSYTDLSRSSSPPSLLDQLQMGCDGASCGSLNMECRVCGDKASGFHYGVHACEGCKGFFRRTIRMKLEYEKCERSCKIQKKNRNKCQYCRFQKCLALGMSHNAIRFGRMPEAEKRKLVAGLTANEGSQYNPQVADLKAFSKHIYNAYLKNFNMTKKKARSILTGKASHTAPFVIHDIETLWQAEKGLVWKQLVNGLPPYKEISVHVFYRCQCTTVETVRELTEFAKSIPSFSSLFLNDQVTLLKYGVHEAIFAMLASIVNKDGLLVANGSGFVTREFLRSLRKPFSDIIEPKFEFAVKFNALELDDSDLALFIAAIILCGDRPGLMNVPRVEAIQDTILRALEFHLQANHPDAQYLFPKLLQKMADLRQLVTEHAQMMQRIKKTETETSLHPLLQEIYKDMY

Structures are written as SMILES. “And” between values parts separate entries of the source, which are not always exact repeats. Equal entries are not always repeated. Inconclusive results are not listed. Where a structure was tested more than once in an assay, its records may differ in their call. The source made the active and inactive calls. How the source made its calls, unless noted: active means hit-call score of the fitted dose curve at least 0.9, where 1 is the maximum; inactive means score below 0.9.

Nuclear respiratory factor 1 (Homo sapiens), sequence (Q16656 whole entry, looked up): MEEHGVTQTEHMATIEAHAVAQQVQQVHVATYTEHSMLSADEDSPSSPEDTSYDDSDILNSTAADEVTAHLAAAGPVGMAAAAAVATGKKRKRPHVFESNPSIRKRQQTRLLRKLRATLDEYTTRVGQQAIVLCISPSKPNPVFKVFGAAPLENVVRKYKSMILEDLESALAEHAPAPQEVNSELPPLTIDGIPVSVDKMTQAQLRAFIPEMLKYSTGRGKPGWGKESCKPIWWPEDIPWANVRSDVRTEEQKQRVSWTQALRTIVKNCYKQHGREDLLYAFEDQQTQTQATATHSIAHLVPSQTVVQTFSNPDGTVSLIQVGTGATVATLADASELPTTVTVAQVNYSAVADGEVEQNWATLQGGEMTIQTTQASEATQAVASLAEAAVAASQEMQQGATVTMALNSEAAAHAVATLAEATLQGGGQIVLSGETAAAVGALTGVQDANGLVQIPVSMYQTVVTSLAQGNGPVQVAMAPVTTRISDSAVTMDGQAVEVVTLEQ
Cellular tumor antigen p53 (Homo sapiens), sequence (P04637 whole entry, looked up): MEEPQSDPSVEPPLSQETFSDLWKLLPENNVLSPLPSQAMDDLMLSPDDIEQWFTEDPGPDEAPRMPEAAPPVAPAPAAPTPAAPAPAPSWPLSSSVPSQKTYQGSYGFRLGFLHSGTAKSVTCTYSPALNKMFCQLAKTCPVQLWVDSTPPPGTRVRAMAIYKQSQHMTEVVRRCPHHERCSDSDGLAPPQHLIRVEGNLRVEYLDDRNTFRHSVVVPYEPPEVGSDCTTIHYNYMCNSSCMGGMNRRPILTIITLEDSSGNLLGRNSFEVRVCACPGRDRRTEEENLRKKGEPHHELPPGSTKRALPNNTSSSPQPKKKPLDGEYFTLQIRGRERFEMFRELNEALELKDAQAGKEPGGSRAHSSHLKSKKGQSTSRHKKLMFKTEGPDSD
human Peroxisome Proliferator-activated Receptor alpha (PPARa), PPARA (gene 5465), sequence (Q07869 whole entry, looked up, the tested form may be a part): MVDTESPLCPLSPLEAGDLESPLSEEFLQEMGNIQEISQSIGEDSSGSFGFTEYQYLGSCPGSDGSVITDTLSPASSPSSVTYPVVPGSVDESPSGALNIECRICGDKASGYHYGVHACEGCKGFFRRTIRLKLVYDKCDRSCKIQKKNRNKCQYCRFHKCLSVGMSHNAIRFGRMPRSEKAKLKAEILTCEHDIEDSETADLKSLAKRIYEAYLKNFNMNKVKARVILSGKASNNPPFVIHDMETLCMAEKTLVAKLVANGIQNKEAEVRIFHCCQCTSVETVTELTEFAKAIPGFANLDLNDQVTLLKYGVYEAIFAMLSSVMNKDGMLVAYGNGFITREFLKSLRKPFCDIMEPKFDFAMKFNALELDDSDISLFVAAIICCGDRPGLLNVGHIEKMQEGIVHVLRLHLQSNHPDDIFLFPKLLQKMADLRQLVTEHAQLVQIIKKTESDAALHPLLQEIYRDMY
Nuclear receptor subfamily 1 group I member 2 (Homo sapiens), sequence (O75469 whole entry, looked up, the tested form may be a part): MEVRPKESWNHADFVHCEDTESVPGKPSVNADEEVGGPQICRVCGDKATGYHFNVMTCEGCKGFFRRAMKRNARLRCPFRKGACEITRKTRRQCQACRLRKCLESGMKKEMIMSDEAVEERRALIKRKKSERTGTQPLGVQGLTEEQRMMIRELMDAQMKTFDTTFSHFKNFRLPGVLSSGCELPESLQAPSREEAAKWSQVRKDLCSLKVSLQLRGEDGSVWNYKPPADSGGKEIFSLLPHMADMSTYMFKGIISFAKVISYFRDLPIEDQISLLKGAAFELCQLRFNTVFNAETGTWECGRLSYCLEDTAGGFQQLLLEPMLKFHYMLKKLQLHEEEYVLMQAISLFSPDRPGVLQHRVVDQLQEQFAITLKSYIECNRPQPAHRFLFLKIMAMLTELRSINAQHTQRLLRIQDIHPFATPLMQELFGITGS
human Retinoic Acid Receptor beta (RARb), RARB (gene 5915), sequence (P10826 whole entry, looked up): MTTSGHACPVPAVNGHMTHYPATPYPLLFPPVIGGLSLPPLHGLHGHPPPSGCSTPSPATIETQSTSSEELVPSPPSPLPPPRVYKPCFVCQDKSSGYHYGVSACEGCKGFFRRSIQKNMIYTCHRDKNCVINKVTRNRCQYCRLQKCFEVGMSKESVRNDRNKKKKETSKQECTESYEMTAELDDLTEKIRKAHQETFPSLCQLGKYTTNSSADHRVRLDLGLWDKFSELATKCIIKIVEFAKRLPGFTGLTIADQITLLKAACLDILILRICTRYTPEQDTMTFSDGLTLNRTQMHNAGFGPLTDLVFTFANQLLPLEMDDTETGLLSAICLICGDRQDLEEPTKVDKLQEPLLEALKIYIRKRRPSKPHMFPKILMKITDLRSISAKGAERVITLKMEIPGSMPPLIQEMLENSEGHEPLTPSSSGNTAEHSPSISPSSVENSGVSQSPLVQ

One may read the AC50 as the concentration giving half of the maximal activity seen. Regarding `O=C(c1ccccc1)c1ccc(O)cc1O`, the result in test [1], in [2], in [3], in [4], in test [6] and in [7] was inactive. Besides, the outcome in test [8], in [9], in test [10], in [11], in [12] and in [13] was inactive. Also, the compound was called inactive in test [14], in test [15], in test [17] and in [18]. The figures for the AC50 in [5] and in test [16] were 66.8 µM (active) and 42.5 µM (active), respectively.

As for `OC(O)C(F)(F)C(F)(F)F`, the compound was called inactive in [1], in [2], in test [3], in [6], in test [8] and in test [9]. Also, the result in test [10], in test [11], in [13], in test [15] and in test [16] was inactive. Also, the values for the AC50 in [4], in test [5] and in [7] were 127 µM (active), 93.6 µM (active) and 121 µM (active), respectively.

In the case of `OCC(F)(F)C(F)(F)C(F)(F)C(F)(F)C(F)(F)C(F)(F)C(F)(F)C(F)(F)CO`, the outcome in test [1], in [2], in [3], in test [4], in [5] and in [6] was inactive. The outcome in test [7], in test [8], in [9], in test [10], in test [11] and in [19] was inactive. The result in [13] and in test [16] was inactive. The AC50 in test [9] was 7.66 µM (active); in test [11], 38 µM (active); in [15], 30 µM (active) and 44.6 µM (active); in [17], 14.4 µM (active).

Take `O=C(O)C(F)(F)C(F)(F)C(F)(F)C(=O)O`: the result in test [1], in [2], in test [3], in test [4], in [5] and in test [6] was inactive. Besides, the result in [7], in test [8], in test [9], in [10], in [11] and in test [12] was inactive. The result in [13], in [15] and in test [18] was inactive. Also, in test [16], the AC50 is 84.1 µM (active).

Turning to `NS(=O)(=O)C(F)(F)C(F)(F)C(F)(F)C(F)(F)C(F)(F)C(F)(F)F`, the compound was called inactive in [1], in [2], in test [3], in test [4], in test [5] and in test [6]. Moreover, the outcome in [7], in [8], in test [10], in [19], in [13] and in test [14] was inactive. Also, the result in test [17] and in test [18] was inactive. Further, the AC50 in [11] was 46.4 µM (active) and 20.3 µM (active); in [12] it was 28.2 µM (active); in test [15] it was 28.9 µM (active) and 49.6 µM (active); in [16], 50.5 µM (active).

Regarding `CC1=CC2C3C=CC(C3)C2C1C` (configuration not stated), the result in [1], in test [3], in test [4], in test [6], in test [8] and in test [9] was inactive. Moreover, the outcome in test [10], in test [11], in test [19], in test [13], in test [15] and in test [16] was inactive. Also, the AC50 is 100 µM (active) in test [2], 50.6 µM (active) in test [5], 80.4 µM (active) in [7] and 0.387 µM (active) in test [17].

For the compound `CCCC(=O)OCC(COC(=O)CCC)OC(=O)CCC`, the result in test [1], in test [2], in test [3], in test [5] and in test [6] was inactive. Further, the AC50 was 44.7 µM (active) in [4] and 89.1 µM (active) in test [7].

In the case of `NC(O)(C(F)(F)F)C(F)(F)F`, the result in [1], in [2], in [3], in [4], in test [5] and in test [6] was inactive. For the same compound, the compound was called inactive in test [7], in test [8], in [9], in [10], in test [11] and in test [19]. Moreover, the result in test [13], in [15] and in test [17] was inactive.
